KCNH2 3.1 block: KCNH2 3.1 (human) potassium channel inhibition | U2OS KCNH2 3.1, thallium flux FluxOr; hits give low values | activity change, % (tested at about 1.8 µM) | 0.95% of 340,000 active | AID 720553;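 active means maximum activity change below -70%; inconclusive means maximum activity change from -70% to -50%; inactive means maximum activity change above -50%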;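 further: thallium influx rate constant from kinetic fluorescence after stimulation buffer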
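Channel expression came from 3.1 mutant virus (1.77 x 10^8 /mL) applied to suspended U2OS cells for 4 h. Flux was tracked with FluxOr dye plus Red40 quencher, and kinetic rate constants normalized to controls.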
CtBP-E1A inh: inhibitors of CtBP/E1A interaction | 0.49% of 340,000 active | AID 651724 | activity change, % (no concentration beside the values) | AlphaScreen GST-E1A/His-CtBP binding, 1536-well; hits give low values
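Homogeneous bead-based format: GST-tagged E1A captured on glutathione donor beads, His-tagged CtBP on nickel acceptor beads; compounds precede bead addition by 2 h at 37 °C.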
KCNH2 WT inh: inhibitors of human wildtype KCNH2 potassium channel; U2OS, BacMam KCNH2, thallium flux FluxOr; hits give low values; 0.37% of 340,000 active; activity change, % at 1.84 µM; Q12809;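 active means maximum activity change below -70%; inconclusive means maximum activity change between -70% and -50%; inactive means maximum activity change above -50%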
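U2OS cells transduced with wild-type KCNH2 virus are loaded with FluxOr dye for 45 min, and thallium flux is measured in kinetic reads before and after stimulation buffer. Rate constants are normalized to DMSO controls.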
Six1-Eya2 blk: blocks human Six1 binding to Eya2. Q15475+O00167. AlphaScreen GST-Six1/His-Eya2 binding, biochemical; hits give low values. activity change, % (concentration not given with the values). 0.56% of 360,000 active. AID 651725
Target sequence (O00167 whole entry, looked up): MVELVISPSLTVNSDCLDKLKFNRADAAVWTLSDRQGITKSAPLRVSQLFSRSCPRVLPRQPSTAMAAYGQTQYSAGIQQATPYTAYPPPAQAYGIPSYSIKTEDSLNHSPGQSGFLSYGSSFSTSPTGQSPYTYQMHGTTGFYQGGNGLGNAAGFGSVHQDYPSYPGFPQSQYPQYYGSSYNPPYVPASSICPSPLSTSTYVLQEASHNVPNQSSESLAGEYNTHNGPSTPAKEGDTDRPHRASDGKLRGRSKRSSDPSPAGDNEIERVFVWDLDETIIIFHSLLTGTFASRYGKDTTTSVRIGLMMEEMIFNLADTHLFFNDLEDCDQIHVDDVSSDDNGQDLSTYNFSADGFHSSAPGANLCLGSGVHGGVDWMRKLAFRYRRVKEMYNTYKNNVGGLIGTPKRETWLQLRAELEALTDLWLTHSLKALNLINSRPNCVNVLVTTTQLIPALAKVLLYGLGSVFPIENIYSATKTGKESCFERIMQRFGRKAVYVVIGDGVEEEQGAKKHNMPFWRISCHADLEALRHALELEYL
Target sequence (Q15475 whole entry, looked up): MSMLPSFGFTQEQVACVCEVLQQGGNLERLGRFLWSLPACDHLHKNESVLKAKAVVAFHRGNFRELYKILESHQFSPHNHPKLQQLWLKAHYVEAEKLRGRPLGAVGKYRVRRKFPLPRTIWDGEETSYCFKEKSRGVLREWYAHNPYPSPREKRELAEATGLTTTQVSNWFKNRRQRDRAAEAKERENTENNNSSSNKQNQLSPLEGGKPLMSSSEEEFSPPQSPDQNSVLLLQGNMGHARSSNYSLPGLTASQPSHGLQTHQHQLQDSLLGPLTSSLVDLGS
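AlphaScreen luminescence read after one hour at 37 °C in darkness. Pin-transferred compounds met GST-Six1 and His-Eya2 protein (5X stock 250 nM/500 nM) plus glutathione donor and Ni-chelate acceptor beads (5X, 50 ug/mL).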
KDM4E inh: inhibitors of human JMJD2E histone demethylase | B2RXH2 | JMJD2E catalytic domain, FDH-coupled NADH fluorescence (FDH is formaldehyde dehydrogenase) | Potency, µM (highest dose often 57.1 µM), actives largely listed as inhibitors | 1.6% of 230,000 active | AID 2147; active means well fitted inhibition curve with a large enough effect, not every such curve was filed as active; inconclusive means small, poorly fitted or top-dose-only effect, or another doubt; inactive means no such curve, though single readings can be large or run the other way; further: nearly all actives have a fitted effect of over 50% in size
Of the large screens only hits and unclear results are named; the others gave an inactive call; ! = not confirmed by another sample. Most compounds without a hit are left out; they make up all but 2% or so of the library. Unless noted, no stated cut-off is given here; in the data, active means activity change below about -65%; inconclusive means mostly about -30% to -63%; inactive means weaker than that.

Cc1ccc(NCc2nnc(SCc3ccc(C#N)cc3)n2Cc2ccco2)c(C)c1	KCNH2 3.1 block inconclusive, KCNH2 WT inh -97
CC(Oc1ccc(Cl)cc1)C(=O)N1CCN(C(=O)c2ccco2)CC1 (stereo unspecified)	KCNH2 3.1 block -164, KCNH2 WT inh -129 (no result: KDM4E inh)
CNC(=O)C(C)NS(=O)(=O)c1ccc(F)cc1 (stereo unspecified)	KCNH2 WT inh -91.3
COCCn1c(=NC(=O)c2ccc(S(=O)(=O)N3CCc4ccccc4C3)cc2)sc2cc(S(N)(=O)=O)ccc21	KCNH2 3.1 block inconclusive, KDM4E inh 3.98µM
COc1ccc(Cc2nc3ccccc3n2CC(=O)N/N=C/c2ccccc2)cc1OC	KDM4E inh inconclusive
COC1C=CO[C@@]2(C)Oc3c(C)c(O)c4c(O)c(c(C=NN5CCN(C)CC5)c(O)c4c3C2=O)NC(=O)/C(C)=C\C=CC(C)C(O)[C@@H](C)C(O)C(C)[C@H](OC(C)=O)C1C (stereo partly specified)	KDM4E inh 13µM (no result: KCNH2 3.1 block, CtBP-E1A inh, KCNH2 WT inh, Six1-Eya2 blk)
COc1cc(N2CCCC2)c(OC)cc1/C=C(/C#N)c1ccc(F)cc1	CtBP-E1A inh inconclusive, Six1-Eya2 blk -78
Cc1ccc(N2C(=O)CCC2(C(N)=O)c2ccccc2)cc1 (stereo unspecified)	none
Oc1ccc(O)c(C=NNC(=S)NC2CC3CC2C2C=CCC32)c1 (stereo unspecified)	Six1-Eya2 blk inconclusive (no result: KDM4E inh)
COc1cccc(-c2ccc(NC(=O)C3CCCN(CCCn4nc(C)cc4C)C3)cc2)c1 (stereo unspecified)	KCNH2 3.1 block -74 (no result: KDM4E inh)
O=C(CSc1n[nH]c(=O)n1Cc1ccco1)Nc1ccccc1	none
CC(C)c1ccc2c(c1)CCC1C(C)(C(N)=O)CCCC21C (stereo unspecified)	none (no result: KCNH2 3.1 block, CtBP-E1A inh, KCNH2 WT inh, Six1-Eya2 blk)
Cc1cc(C)cc(NC(=O)CSc2nnc(CN3CCOCC3)n2C)c1	none
Fc1ccc(OCCCCCN2CCCC2)cc1	KCNH2 3.1 block -98
COc1cc2c(cc1OC)C(SC)=NC1(CCCC1)C2	none
Cc1ccc(-c2csc(NC(=O)c3cccc(S(=O)(=O)N4CCN(C)CC4)c3)n2)cc1	KCNH2 3.1 block -79
CC(C)(C)OC(=O)N1CCC(c2c(C(=O)N3CCN(C4CCCCC4)CC3)cnn2-c2ccccc2)CC1	none (no result: CtBP-E1A inh, KDM4E inh)
COc1cccc(-c2ccc(NC(=O)C3CCCN(Cc4ccco4)C3)cc2)c1 (stereo unspecified)	none (no result: KDM4E inh)
COc1ccc(-c2cnnc(N/N=C/c3ccc(O)c(O)c3)n2)cc1	KDM4E inh 25.1µM
Cc1ccc(N=Nc2c(O)[nH]c3ccc(F)cc23)cc1	none
CC1CC(C)CN(C(=O)COC(=O)c2ccc[nH]c2=O)C1 (stereo unspecified)	none
CC1CC1C(=O)OCC(=O)NC(=O)c1ccccc1 (stereo unspecified)	none (no result: KDM4E inh)
CCOc1ccccc1CN1CCN(Cc2[nH]c3ccccc3c2C)CC1CCO (stereo unspecified)	KCNH2 3.1 block -74 (no result: CtBP-E1A inh)
CC(=O)Nc1ccc(NC(=O)c2sc3nc4n(c(=O)c3c2C)CCCCC4)cc1	none (no result: CtBP-E1A inh, KCNH2 WT inh)
O=c1c2ccccc2sn1-c1nccs1	KDM4E inh 7.94µM
N#CC1=C(N)Oc2cc3ccccc3cc2C1c1cccnc1 (stereo unspecified)	none
CN(C1=C(NC(=O)c2ccc(Cl)cc2)C(=O)c2ccccc2C1=O)c1ccccc1	KCNH2 3.1 block -97.6, CtBP-E1A inh -88.3, KCNH2 WT inh -153.0, Six1-Eya2 blk -85.9
CC12COC3(C(=O)Nc4ccc5ccccc5c4)CC1CCC32C (stereo unspecified)	none
Fc1ccc(N2CCN(C3=Nc4cccc5cccc3c45)CC2)cc1	KCNH2 3.1 block -80.3, CtBP-E1A inh inconclusive, KCNH2 WT inh active, Six1-Eya2 blk inconclusive
COc1ccc(C)cc1NC(=O)CSc1ccc(-c2ccccn2)nn1	CtBP-E1A inh -85, Six1-Eya2 blk -83 (no result: KCNH2 3.1 block, KDM4E inh)
Cc1cc([N+](=O)[O-])ccc1NC(=O)CN1CCN(Cc2ccccc2)CC1	KCNH2 3.1 block -81 (no result: KDM4E inh)
Oc1ccc(Nc2nc(N3CCCC3)c3ccccc3n2)cc1	KCNH2 3.1 block -87, CtBP-E1A inh inconclusive, Six1-Eya2 blk inconclusive
CN(C)C1=NC[C@H](Cc2ccccc2)N1CCCC1CCCC1	KCNH2 3.1 block -102 (no result: KDM4E inh)
CCCNC(=O)c1cc(-c2ccccc2)c(N2CCCCC2)s1	none (no result: CtBP-E1A inh, KDM4E inh)
Brc1ccc(-c2ccc(/C=N/Nc3nc(N4CCOCC4)nc(N4CCOCC4)n3)o2)cc1	KCNH2 3.1 block -95, KDM4E inh inconclusive
O=C1C(Cl)=C(NC(=O)c2ccccc2)C(=O)C(Cl)=C1NC(=O)c1ccccc1	KCNH2 3.1 block inconclusive, Six1-Eya2 blk -72.6 (no result: KDM4E inh)
COc1cc(/C=C(\C#N)C(=O)N2CCCCC2)ccc1O	none (no result: KDM4E inh)
CC[N+](CC)(CC)CCOc1ccc(/C=C\c2ccccc2)cc1	KDM4E inh 25.1µM (no result: KCNH2 3.1 block, CtBP-E1A inh, KCNH2 WT inh, Six1-Eya2 blk)
COc1nnc(-c2ccc(C)cc2)c2ccccc12	KCNH2 3.1 block -90 (no result: KDM4E inh)
Cc1cc(C)cc(NC(=O)N2CCCC2C(=O)Nc2ccc(-n3cnnn3)c(C)c2)c1 (stereo unspecified)	none
O=C(c1cnn2c(C(F)F)cc(C3CC3)nc12)N1CCCC1	KCNH2 3.1 block -99
CCOC(=O)Cc1csc(NC(=O)NC2(C(F)(F)F)Oc3cc(Cl)c(Cl)cc3O2)n1	KDM4E inh 28µM (no result: KCNH2 3.1 block)
COc1ccccc1Nc1nc(N)nc(CN2CCN(Cc3ccccc3)CC2)n1	KCNH2 3.1 block -76.9
S=c1[nH]nc(-c2ccccn2)n1/N=C/c1cccs1	Six1-Eya2 blk inconclusive
COc1ccc(NC(=O)c2cc(S(=O)(=O)NCC3COc4ccccc4O3)ccc2F)cc1 (stereo unspecified)	none
CN(CCCn1ccc(NC(=O)OCc2ccccc2)nc1=O)CCc1ccccn1	KCNH2 3.1 block -85 (no result: KDM4E inh)
CC1CC(C)CN(CC(O)COCCOc2ccc(Br)cc2)C1 (stereo unspecified)	none
Cc1ccc(C(CC(=O)N2CCCCC2)c2ccccc2)c(O)c1C (stereo unspecified)	none (no result: KDM4E inh)
CC1CC(C)CN(C(=O)CCc2nnc3ccc(N4CCCCC4)nn23)C1 (stereo unspecified)	none (no result: KDM4E inh)
COc1ccc(CCNCC(O)c2ccccc2)cc1 (stereo unspecified)	KDM4E inh 7.9µM
O=C(CCc1nnc2ccc(NCc3ccccc3)nn12)NC1CCCC1	KCNH2 3.1 block -75 (no result: KDM4E inh)
C#CCCCCCCC#CCN(C)C	KDM4E inh 15.8µM
COc1ccc(/C=N\NC(=O)c2ccccc2Br)cc1COc1ccc(F)cc1	none (no result: KDM4E inh)
Cc1ccc(C)c(S(=O)(=O)N2CCN(C(C(=O)Nc3ccc(F)cc3)c3ccccc3)CC2)c1 (stereo unspecified)	KCNH2 3.1 block -85.7
CCc1nnc(NC(=O)CCC(=O)NCC2CCCO2)s1 (stereo unspecified)	none
CCOc1ccc(/C=C/C(=O)Nc2ccccc2C(F)(F)F)cc1	none

Bioassay records from PubChem BioAssay.
